High-throughput results deposited in PubChem BioAssay by Broad Institute.
In the library only some 2.2% were active in any assay of this set; here they are far more common.
PAX8 inh HTS: inhibitors of PAX8 transcriptional activity in RMG-I cells. AID 652154. RMG-I TPO-luciferase reporter, SteadyGlo, 24 h. hit rate 1.2% among 360,000. inhibition, % at 12.6 µM;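 active = mean replicate inhibition at least 60% with every replicate also reaching 60%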;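 also: luciferase light reporting Pax8 driven TPO promoter activity; plate controls were median of neutral control wells for no effect and mitoxantrone controls for full effect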
LGR2 inh: blocks bursicon-induced cAMP signaling via Drosophila LGR2; HEK293 LGR2, CRE-luciferase, bursicon-stimulated, 4 h; inhibition, % at 9.99 µM; hit rate 0.35% among 380,000;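 active = drop in luminescence signal, shown as inhibition above about 50% in the replicate tests, limit read from the data, passing the limit was not always enough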;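 also: agonist challenge used bursicon conditioned medium at about half maximal strength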
MITF TRPM1 inh: inhibitors of MITF-driven TRPM1 promoter in melanoma cells. SK-MEL-5 TRPM1 promoter luciferase, 24 h. hit rate 0.83% among 330,000. inhibition, % at 12.5 µM. AID 488899;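 active = mean inhibition across replicates of 60% or more, whatever share of single replicates reaches that level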
EWS-Fli inh: blocks EWS/Fli oncoprotein-driven transcription. hit rate 0.67% among 350,000. A673 NR0B1-luciferase reporter, viability-normalised. AID 651661. inhibition, % at 12.6 µM;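 active = mean inhibition of at least 50% after viability correction, with every replicate also passing that limit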;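 also: firefly luciferase signal divided by Alamar Blue viability fluorescence both relative to DMSO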
Shn3 inh set2: inhibitors of Schnurri-3 3'UTR reporter in osteoblasts. Clone20 osteoblast Shn3 3'UTR firefly luciferase, 24 h. inhibition, % at 12.5 µM. hit rate 0.52% among 360,000;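 active = mean inhibition of at least 75% with every replicate also reaching 75%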;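 also: 0% = median of neutral control wells and 100% = pilot-screen positive control compound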
LMP1 NFkB inh: inhibitors of Epstein-Barr LMP1-induced NF-kappaB reporter; hit rate 0.69% among 350,000; LMP1-induced NF-kappaB luciferase reporter cells, luminescence; AID 504558; inhibition, % at 12.5 µM; in the data active = inhibition above about 41%;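 also: 0% = neutral control wells and 100% = reference inhibitor control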
Numbers without * were called inactive.

`CC(CCc1ccco1)N(C)S(=O)(=O)c1csc(C(N)=O)c1` (configuration not stated) gave PAX8 inh HTS -9, LGR2 inh -15, MITF TRPM1 inh -9, Shn3 inh set2 3 and LMP1 NFkB inh 52*.
For COc1ccc(C(=O)/C=C/C(=O)N(CC(=O)NC2CCCCC2)Cc2ccccc2OC)c(O)c1 the results were PAX8 inh HTS 3, LGR2 inh inconclusive, MITF TRPM1 inh 103*, EWS-Fli inh inconclusive, Shn3 inh set2 -3 and LMP1 NFkB inh 16.
COc1cccc(CN(C)C(=O)c2cccc(S(=O)(=O)N3CCN(c4ccccc4)CC3)c2)c1 was read as PAX8 inh HTS -9, LGR2 inh -3, EWS-Fli inh 5, Shn3 inh set2 85* and LMP1 NFkB inh -8.
COc1ccc(S(=O)(=O)Nc2ccc3c(c2)C(=O)N([C@H](C)CO)C[C@@H](C)[C@H](CN(C)Cc2ccc(Cl)c(Cl)c2)OCCCC[C@H](C)O3)cc1 was read as PAX8 inh HTS 68*, LGR2 inh 23 and EWS-Fli inh 29.
For CCOc1ccc(Nc2nc(N)nc(CCl)n2)cc1 the results were PAX8 inh HTS 110*, MITF TRPM1 inh 16, EWS-Fli inh 48, Shn3 inh set2 -35 and LMP1 NFkB inh 14.
Screening CN(C)CCCNC(=O)/C(=C/c1ccc(-c2ccc([N+](=O)[O-])cc2)o1)NC(=O)c1ccccc1 returned PAX8 inh HTS 29, LGR2 inh 6, MITF TRPM1 inh -9, EWS-Fli inh 1, Shn3 inh set2 -7 and LMP1 NFkB inh 5.
Screening Cc1ccc(S(=O)(=O)N(C)C[C@@H]2OCCCC[C@H](C)Oc3ccc(NS(=O)(=O)c4cccs4)cc3C(=O)N([C@H](C)CO)C[C@@H]2C)cc1 returned PAX8 inh HTS 67*, LGR2 inh 0 and EWS-Fli inh 0.
For COc1cccc(/C=C2\Oc3ccc(O)cc3C2=O)c1O the results were PAX8 inh HTS -28, LGR2 inh 66*, MITF TRPM1 inh -17, EWS-Fli inh -4, Shn3 inh set2 -3 and LMP1 NFkB inh 7.
For COc1ccccc1S(=O)(=O)N[C@@H]1CC[C@@H](CC(=O)NCc2cccc(F)c2)O[C@H]1CO the results were PAX8 inh HTS 0, LGR2 inh 7 and EWS-Fli inh -37.
For Cc1ccc2nc(SCC(=O)c3cc(C)n(C)c3C)[nH]c2c1 the results were LGR2 inh 12, MITF TRPM1 inh -2, Shn3 inh set2 -18 and LMP1 NFkB inh 1.
C/C(=N\Nc1nc2ccccc2s1)c1ccc(Br)s1 was read as PAX8 inh HTS 27, LGR2 inh -13, MITF TRPM1 inh 8, EWS-Fli inh -4, Shn3 inh set2 29 and LMP1 NFkB inh -13.
`CO[C@@H]1CN(C)C(=O)c2ccc(NC(=O)Nc3ccccc3F)cc2OC[C@@H](C)N(C(C)=O)C[C@@H]1C` gave PAX8 inh HTS -5, LGR2 inh 5 and EWS-Fli inh -5.
Screening O=C(/C=C/Nc1cccc(C(F)(F)F)c1)C(F)(F)F returned LGR2 inh 7, MITF TRPM1 inh -3, EWS-Fli inh 2, Shn3 inh set2 -19 and LMP1 NFkB inh 65*.
For COc1ccc(-c2cc3cc4c(cc3cn2)OCO4)cc1 the results were PAX8 inh HTS -74, LGR2 inh 65*, MITF TRPM1 inh -21, EWS-Fli inh -8, Shn3 inh set2 -20 and LMP1 NFkB inh -17.
Cc1cc(=O)n2c3c(c4c(cc13)c(CN(C)C)cc(=O)n4C)OC2 was read as PAX8 inh HTS 104*, LGR2 inh 105*, MITF TRPM1 inh -2, EWS-Fli inh inconclusive, Shn3 inh set2 -23 and LMP1 NFkB inh -10.
For Cc1ccc(S(=O)(=O)Nc2cccc3c2O[C@@H](CN(C)C(=O)Nc2ccc(F)cc2)[C@@H](C)CN([C@H](C)CO)C3=O)cc1 the results were PAX8 inh HTS 25, LGR2 inh -3 and EWS-Fli inh -11.
CC(C)C#Cc1ccc2c(c1)O[C@@H](CN(C)C(=O)c1ccncc1)[C@H](C)CN([C@H](C)CO)S2(=O)=O was read as PAX8 inh HTS 1, LGR2 inh -12 and EWS-Fli inh -13.
`CC(=O)NC[C@@H]1[C@@H](c2ccc(-c3ccccc3F)cc2)[C@@H](CO)N1C(C)=O` gave PAX8 inh HTS 3, LGR2 inh -29 and EWS-Fli inh -8.
